# Laboratory results reported in ChEMBL document CHEMBL5606458, “ASAP - ZIKV NS2B-NS3 protease fluorescence single point” (2024).
# About 160 (5.9%) of roughly 2,700 compounds showed an effect of 50% or more. Shown is part of a subset that was picked to be rich in strong results.
# Target: Nonstructural protein 3 (Zika virus) (UniProt A0A024AXB9)
# [1] = PRVABC59, Concentration 50.0 uM, Number of replicates 1.0
# [2] = PRVABC59, Concentration 10.0 uM, Number of replicates 1.0
# Sequence of Nonstructural protein 3 (Zika virus) (A0A024AXB9 as listed by the source): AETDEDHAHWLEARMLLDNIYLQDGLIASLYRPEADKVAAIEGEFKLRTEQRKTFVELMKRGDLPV
smiles,measurement,setting,value
CNC(=O)c1cc(Cl)ccc1NS(=O)(=O)c1cccc(Oc2ccccc2)c1,inhibition,"PRVABC59, Concentration 49.5 uM, Number of replicates 2.0, Standard deviation 3.0665234385287206 %",9.77%
same,inhibition,"PRVABC59, Concentration 99.01 uM, Number of replicates 2.0, Standard deviation 2.7531252049731103 %",15.8%
same,inhibition,"PRVABC59, Concentration 198.0 uM, Number of replicates 2.0, Standard deviation 3.162284112918565 %",28.1%
CNC(=O)c1cc(Cl)c(F)cc1NS(=O)(=O)c1ccc(Oc2ccccc2Cl)cc1,inhibition,"PRVABC59, Concentration 49.5 uM, Number of replicates 2.0, Standard deviation 0.22897404989083275 %",53.5%
same,inhibition,"PRVABC59, Concentration 99.01 uM, Number of replicates 2.0, Standard deviation 0.1399302344544729 %",88.1%
same,inhibition,"PRVABC59, Concentration 198.0 uM, Number of replicates 2.0, Standard deviation 0.21988651500230783 %",90.5%
O=S(=O)(Nc1ccc(Cl)cc1)c1ccc(Oc2ccccc2Cl)cc1,inhibition,"PRVABC59, Concentration 49.5 uM, Number of replicates 2.0, Standard deviation 0.5562375850821631 %",7.5%
same,inhibition,"PRVABC59, Concentration 99.01 uM, Number of replicates 2.0, Standard deviation 0.1909474772903637 %",13.8%
same,inhibition,"PRVABC59, Concentration 198.0 uM, Number of replicates 2.0, Standard deviation 0.9464347944699606 %",26.1%
CCc1ccc(NS(=O)(=O)c2ccc(Oc3ccccc3Cl)cc2)c(C(=O)NC)c1,inhibition,"PRVABC59, Concentration 49.5 uM, Number of replicates 2.0, Standard deviation 1.2139175769082269 %",14.3%
same,inhibition,"PRVABC59, Concentration 99.01 uM, Number of replicates 2.0, Standard deviation 1.880844587297581 %",19.5%
same,inhibition,"PRVABC59, Concentration 198.0 uM, Number of replicates 2.0, Standard deviation 1.9898788215700518 %",28.9%
O=Cc1ccc(N2CCC(C(=O)N3CCC(N4CCc5ccccc5C4)CC3)CC2)cc1,inhibition,[1],31.7%
NS(=O)(=O)c1nc(C(=O)N2CCc3c(CO)cccc32)n2ccccc12,inhibition,"PRVABC59, Concentration 49.5 uM, Number of replicates 2.0, Standard deviation 0.7415262579040602 %",14.9%
same,inhibition,"PRVABC59, Concentration 99.01 uM, Number of replicates 2.0, Standard deviation 0.42632784815485236 %",16%
same,inhibition,"PRVABC59, Concentration 198.0 uM, Number of replicates 2.0, Standard deviation 0.11314911538628655 %",22.8%
CC(=O)Nc1cccc(CNC(=O)C2CCN(c3ccc(C=O)cc3)CC2)c1,inhibition,[2],37.6%
O=Cc1ccc(N2CCC(C(=O)NCCN3CCc4ccccc43)CC2)cc1,inhibition,[1],67.9%
O=Cc1ccc(N2CCC(C(=O)Nc3cccc(Br)n3)CC2)cc1,inhibition,[1],69.5%
O=Cc1ccc(N2CCC(C(=O)NCCC3CCN(Cc4ccccc4)CC3)CC2)cc1,inhibition,[1],36.7%
CC1CCN(CCCCNC(=O)C2CCN(c3ccc(C=O)cc3)CC2)CC1,inhibition,[1],38.3%
O=Cc1ccc(N2CCC(C(=O)NC[C@H](O)c3ccc(O)c(O)c3)CC2)cc1,inhibition,[1],37%
O=Cc1ccc(N2CCC(C(=O)NCc3cccc(-c4ccccc4)c3)CC2)cc1,inhibition,[2],66.7%
O=Cc1ccc(N2CCC(C(=O)NCCc3ccc(O)c(O)c3)CC2)cc1,inhibition,[1],48.5%
O=Cc1ccc(N2CCC(C(=O)NCCc3ccccc3[N+](=O)[O-])CC2)cc1,inhibition,[1],31.8%
O=Cc1ccc(N2CCC(C(=O)Nc3ccc(Br)cc3O)CC2)cc1,inhibition,[1],36.5%
O=Cc1ccc(N2CCC(C(=O)Nc3ncc(Br)cc3O)CC2)cc1,inhibition,[1],63.3%
Cc1ccc(N)cc1NC(=O)c1ccc2c(c1)CCNCC2,inhibition,"PRVABC59, Concentration 49.95 uM, Number of replicates 2.0, Standard deviation 12.72305005425739 %",-5.44%
same,inhibition,"PRVABC59, Concentration 99.9 uM, Number of replicates 2.0, Standard deviation 9.350903464198954 %",18.5%
N#Cc1ccc(NC(=O)C2CCN(c3ccc(C=O)cc3)CC2)cc1Br,inhibition,[1],22.8%
Cc1ccc2cccc(NC(=O)C3CCN(c4ccc(C=O)cc4)CC3)c2n1,inhibition,[1],60.8%
CN1[C@@H]2CCC[C@H]1C[C@@H](NC(=O)C1CCN(c3ccc(C=O)cc3)CC1)C2,inhibition,[1],43.1%
CCN1CCN(c2ccc(NC(=O)C3CCN(c4ccc(C=O)cc4)CC3)cc2)CC1,inhibition,[1],54.8%
O=Cc1ccc(N2CCC(C(=O)NC[C@@H]3CCCN4CCCC[C@H]34)CC2)cc1,inhibition,[1],36.4%
CCn1ccnc(N2CC[C@H](c3cccc(C#N)c3)C2)c1=O,inhibition,"PRVABC59, Concentration 50.0 uM, Number of replicates 2.0, Standard deviation 16.00595625597801 %",20.3%
same,inhibition,"PRVABC59, Concentration 100.0 uM, Number of replicates 2.0, Standard deviation 3.036416764525631 %",15.1%
same,inhibition,"PRVABC59, Concentration 200.0 uM, Number of replicates 2.0, Standard deviation 6.611719762363672 %",25.1%
CNc1cc(COc2cccnc2F)nc(N2CCNCC2)n1,inhibition,"PRVABC59, Concentration 49.5 uM, Number of replicates 2.0, Standard deviation 2.059359081452019 %",4.89%
same,inhibition,"PRVABC59, Concentration 99.01 uM, Number of replicates 2.0, Standard deviation 2.151250675148563 %",12.3%
same,inhibition,"PRVABC59, Concentration 198.0 uM, Number of replicates 2.0, Standard deviation 2.3891841335084476 %",24%
CCn1ccnc(N2CC[C@H](c3ccc(F)cc3)C2)c1=O,inhibition,"PRVABC59, Concentration 49.5 uM, Number of replicates 2.0, Standard deviation 0.27991239382631117 %",8.78%
same,inhibition,"PRVABC59, Concentration 99.01 uM, Number of replicates 2.0, Standard deviation 0.05869134101275442 %",18.2%
same,inhibition,"PRVABC59, Concentration 198.0 uM, Number of replicates 2.0, Standard deviation 0.2009049231321535 %",32.5%
O=C(O)c1ccn(C2CCN(Cc3c[nH]c4ccccc34)CC2)n1,inhibition,"PRVABC59, Concentration 49.5 uM, Number of replicates 2.0, Standard deviation 1.5195725914554161 %",20.5%
same,inhibition,"PRVABC59, Concentration 99.01 uM, Number of replicates 2.0, Standard deviation 1.1461623032421138 %",35.4%
same,inhibition,"PRVABC59, Concentration 198.0 uM, Number of replicates 2.0, Standard deviation 1.0942994260377004 %",52.6%
NC(=O)C1CCN(Cc2c[nH]c3ccccc23)CC1,inhibition,"PRVABC59, Concentration 49.5 uM, Number of replicates 2.0, Standard deviation 3.887096953751933 %",5.72%
same,inhibition,"PRVABC59, Concentration 99.01 uM, Number of replicates 2.0, Standard deviation 2.3727111220616615 %",14.1%
same,inhibition,"PRVABC59, Concentration 198.0 uM, Number of replicates 2.0, Standard deviation 2.367525373820881 %",27.9%
